The values below come from PubChem BioAssay (EPA / NIEHS).

The AC50 is the midpoint of the concentration-response curve, whichever way the signal moves.

The nature of assay [1]: ATG_TAL_CIS: Attagene CIS-FACTORIAL HepG2 Assay for human TAL Basal Promoter (AID 2282966; active = hit-call score of the fitted dose curve at least 0.9, where 1 is the maximum; inactive = score below 0.9;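 note: background control endpoint measuring basal TAL promoter reporter mRNA not a specific factor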). Particulars: HepG2 Attagene cis-factorial TAL promoter reporter; actives raise or lower the signal. Put shortly: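 Background-control endpoint: basal TAL promoter reporter transcripts in transiently transfected HepG2, measured 24 h after dosing. Read-out by RT-PCR with fluorescent primer extension and capillary electrophoresis; gain or loss of signal fitted relative to DMSO.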

The nature of assay [2]: ATG_TGFb_CIS: Attagene CIS-FACTORIAL HepG2 Assay for human Transforming Growth Factor (TGF) (AID 2282967; active = hit-call score of the fitted dose curve at least 0.9, where 1 is the maximum; inactive = score below 0.9). Particulars: HepG2 Attagene CIS TGFb reporter, mRNA transcription; actives raise or lower the signal. Put shortly:
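Liver HepG2 line, cis-factorial reporter panel, 24 h dosing. Quantitation: RT-PCR products labeled with 6-FAM, cut with HpaI, resolved by capillary electrophoresis; DMSO-referenced bidirectional analysis.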

The nature of assay [3]: ATG_VDRE_CIS: Attagene CIS-FACTORIAL HepG2 Assay for human Vitamin D Receptor Element (VDRE) (AID 2282968; active = hit-call score of the fitted dose curve at least 0.9, where 1 is the maximum; inactive = score below 0.9). As to conditions: HepG2 VDRE cis-reporter transcription, actives raise or lower the signal. Put shortly:
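Measures endogenous factor activity through cis-element-driven reporter transcripts in transiently transfected HepG2. Cells are treated 24 h; reporter mRNA is quantified by RT-PCR and capillary electrophoresis; fitting is bidirectional.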

For assay [4], the target named is Nuclear receptor subfamily 1 group I member 3 (Homo sapiens) (UniProt Q14994). In words: ATG_CAR_TRANS: Attagene TRANS-FACTORIAL HepG2 Assay for human Constitutive Androstane Receptor (CAR) (AID 2282969).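 Note: activators raise reporter mRNA above DMSO so AC50 marks induction.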 As to conditions: HepG2 Attagene TRANS-FACTORIAL CAR reporter. Put shortly: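 Signal is reporter mRNA induction relative to DMSO, measured 24 h after dosing by RT-PCR with fluorescent primer extension and capillary electrophoresis. Human HepG2 liver cells carried transiently transfected chimeric NR-Gal4/GAL4-UAS reporter constructs.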
Chain of Nuclear receptor subfamily 1 group I member 3 (Homo sapiens) (Q14994 whole entry, looked up, the tested form may be a part): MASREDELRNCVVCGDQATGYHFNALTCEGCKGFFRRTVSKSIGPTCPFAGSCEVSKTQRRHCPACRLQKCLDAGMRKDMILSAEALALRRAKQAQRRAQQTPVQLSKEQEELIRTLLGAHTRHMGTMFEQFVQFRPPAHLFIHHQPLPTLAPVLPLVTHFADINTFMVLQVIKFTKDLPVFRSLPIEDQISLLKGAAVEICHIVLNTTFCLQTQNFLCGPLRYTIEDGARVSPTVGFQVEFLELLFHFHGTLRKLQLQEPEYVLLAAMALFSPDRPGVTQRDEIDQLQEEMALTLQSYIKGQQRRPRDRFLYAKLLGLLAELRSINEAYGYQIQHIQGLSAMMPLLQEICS

The target in assay [5] is Steroid hormone receptor ERR1 (Homo sapiens) (UniProt P11474). Description: ATG_ERRa_TRANS: Attagene TRANS-FACTORIAL HepG2 Assay for human Estrogen-Related Receptor alpha (ERRa) (AID 2282971). As to conditions: HepG2 Attagene TRANS reporter, ERRa transactivation. In a few lines:
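Reporter transcripts from ERRa-Gal4 chimera activity measured in transiently transfected human HepG2 cells 24 hours after dosing, using RT-PCR with 6-FAM primer extension, HpaI digestion and capillary electrophoresis; DMSO is baseline.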

For assay [6], the target named is X-box-binding protein 1 (Homo sapiens) (UniProt P17861). In words: ATG_Xbp1_CIS: Attagene CIS-FACTORIAL HepG2 Assay for human X-box Binding Protein 1 (XBP1) (AID 2282972; active = hit-call score of the fitted dose curve at least 0.9, where 1 is the maximum; inactive = score below 0.9). Particulars: HepG2 XBP1 cis-element reporter, Attagene multiplex; actives raise or lower the signal. Put shortly:
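Multiplexed cis-reporter readout in transfected HepG2 liver cells. Exposure lasted 24 hours. Activity in either direction was fitted against DMSO as negative control and baseline.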

Assay [7] can be described thus: ATG_M_19_TRANS: Attagene TRANS-FACTORIAL HepG2 Assay for M19 Transcription Factor (Internal Marker) (AID 2282974). Particulars: HepG2 Attagene TRANS-FACTORIAL M19 internal marker reporter. In a few lines:
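Fluorescence of 6-FAM-labelled reporter cDNA fragments, separated by capillary electrophoresis, served as the readout. These derived from HepG2 cells carrying transfected GAL4-UAS reporter units after 24 h dosing, with DMSO as negative control.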

In assay [8] the target is Oxysterols receptor LXR-beta (Homo sapiens) (UniProt P55055). In words: ATG_LXRb_TRANS: Attagene TRANS-FACTORIAL HepG2 Assay for human Liver X Receptor beta (LXRb) (AID 2282981). As to conditions: HepG2 Attagene TRANS GAL4-LXRb reporter, mRNA. In a few lines:
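After 24 h of chemical treatment, transfected HepG2 cells yield total RNA; reporter cDNA is PCR-amplified, FAM-labelled, HpaI-cut and run on capillary electrophoresis. Signal reflects chimeric LXRb-Gal4 activity on GAL4-UAS reporters.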

The target in assay [9] is Hepatocyte nuclear factor 4-alpha (Homo sapiens) (UniProt P41235). In words: ATG_HNF4a_TRANS: Attagene TRANS-FACTORIAL HepG2 Assay for human Hepatocyte Nuclear Factor 4 alpha (HNF4a) (AID 2282982). Particulars: HepG2 HNF4a transactivation reporter, mRNA readout. Put shortly:
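Multiplexed reporter assay: transfected HepG2, 24 h exposure, total RNA → oligo(dT) RT → PCR → 6-FAM extension → HpaI digest → CE fluorescence. DMSO = negative control.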

The nature of assay [10]: ATG_M_32_TRANS: Attagene TRANS-FACTORIAL HepG2 Assay for M32 Transcription Factor (Internal Marker) (AID 2282984). Particulars: HepG2 Attagene TRANS M32 internal marker reporter. Put shortly: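 Cell-based TRANS-format assay in HepG2: exogenous chimeric GAL4 reporter units transiently expressed, compounds applied 24 h. Reporter mRNA detected by RT-PCR plus capillary electrophoresis; this readout is an internal background marker.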

Assay [11] deals with Transcriptional activator Myb (Homo sapiens) (UniProt P10242). In words: ATG_Myb_CIS: Attagene CIS-FACTORIAL HepG2 Assay for human Myeloblastosis (Myb) Proto-Oncogene Transcription Factor (AID 2282986; active = hit-call score of the fitted dose curve at least 0.9, where 1 is the maximum; inactive = score below 0.9). As to conditions: HepG2 Attagene CIS-FACTORIAL Myb reporter transcription; actives raise or lower the signal. In a few lines:
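Reporter transcript levels, quantified by fluorescent RT-PCR and capillary electrophoresis, serve as the read-out. Transfected HepG2 cells carrying cis-promoter reporter units are dosed for 24 hours, and curves are fitted bidirectionally against DMSO controls.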

Assay [12] deals with Nuclear respiratory factor 1 (Homo sapiens) (UniProt Q16656). Description: ATG_NRF1_CIS: Attagene CIS-FACTORIAL HepG2 Assay for human Nuclear Respiratory Factor 1 (NRF1) Orphan Gene (AID 2282987; active = hit-call score of the fitted dose curve at least 0.9, where 1 is the maximum; inactive = score below 0.9). As to conditions: HepG2 NRF1 cis-element reporter, Attagene multiplex; actives raise or lower the signal. Put shortly: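 Multiplexed cis-reporter assay, HepG2 cells, 24 h treatment. Total RNA → oligo(dT) RT → PCR with reporter-specific primers → 6-FAM primer extension → HpaI cut → CE. Bidirectional fit vs DMSO.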
Chain of Nuclear respiratory factor 1 (Homo sapiens) (Q16656 whole entry, looked up): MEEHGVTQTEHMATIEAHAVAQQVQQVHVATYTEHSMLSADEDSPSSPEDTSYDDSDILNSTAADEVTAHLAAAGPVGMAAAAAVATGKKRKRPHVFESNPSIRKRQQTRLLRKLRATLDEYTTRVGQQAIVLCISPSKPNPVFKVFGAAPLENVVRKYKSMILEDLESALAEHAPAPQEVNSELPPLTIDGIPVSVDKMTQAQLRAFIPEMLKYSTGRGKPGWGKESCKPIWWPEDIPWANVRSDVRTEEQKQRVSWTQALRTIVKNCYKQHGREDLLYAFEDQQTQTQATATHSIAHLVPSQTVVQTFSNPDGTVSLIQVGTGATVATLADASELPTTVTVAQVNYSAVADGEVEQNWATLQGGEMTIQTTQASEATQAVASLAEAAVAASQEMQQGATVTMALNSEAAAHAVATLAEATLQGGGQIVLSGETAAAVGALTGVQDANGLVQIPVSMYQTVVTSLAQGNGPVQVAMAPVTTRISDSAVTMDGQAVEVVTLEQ

The target of assay [13] is Estrogen-related receptor gamma (Homo sapiens) (UniProt P62508). Description: ATG_ERRg_TRANS: Attagene TRANS-FACTORIAL HepG2 Assay for human Estrogen-Related Receptor gamma (ERRg) (AID 2282977).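 Note: hits increase reporter signal over DMSO so potencies reflect activators.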 Particulars: HepG2 Attagene TRANS reporter, ERRg transactivation. In a few lines: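 Readout: fluorescent reporter-mRNA fragments resolved by capillary electrophoresis after RT-PCR and HpaI cut. Cells: transiently transfected HepG2 carrying GAL4-UAS reporters driven by exogenous NR-Gal4 chimeras, dosed 24 h. Activity fitted upward relative to DMSO baseline.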

The target of assay [14] is Glucocorticoid receptor (Homo sapiens) (UniProt P04150). In words: ATG_GR_TRANS: Attagene TRANS-FACTORIAL HepG2 Assay for human Glucocorticoid Receptor (GR) (AID 2282978).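 Note: activators score as hits since higher reporter transcript over DMSO is fitted.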 Particulars: HepG2 Attagene TRANS GR reporter, mRNA transcription. Put shortly:
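Fluorescent capillary-electrophoresis quantitation of reporter mRNA is the readout, taken 24 h after dosing human HepG2 cells carrying transiently transfected GAL4-UAS reporter units activated by chimeric NR-GAL4 fusions; activity scored as induction over DMSO.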

Assay [15] has as its target Bile acid receptor (Homo sapiens) (UniProt Q96RI1). In words: ATG_FXR_TRANS: Attagene TRANS-FACTORIAL HepG2 Assay for Farnesoid X Receptor (FXR) (AID 2282979).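 Note: hits raise reporter mRNA above DMSO so AC50 marks FXR activation.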 Particulars: HepG2 Attagene TRANS FXR-GAL4 reporter transcription. Put shortly:
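Reporter transcripts from transfected HepG2 cells were measured 24 h after dosing, using RT-PCR with capillary electrophoresis of 6-FAM-labelled fragments. The read-out reflects activity of exogenous FXR-Gal4 chimera on GAL4-UAS units, with induction relative to DMSO.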

A short description of assay [16]: ATG_M_06_TRANS: Attagene TRANS-FACTORIAL HepG2 Assay for M06 Transcription Factor (Internal Marker) (AID 2282983). As to conditions: HepG2 Attagene TRANS M06 internal marker reporter. Put shortly: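 Background-control reporter readout: after 24 h chemical exposure of transiently transfected HepG2 (GAL4-UAS reporter units), mRNA quantified by RT-PCR with fluorescent labeling and capillary electrophoresis. Gain-of-signal fitting against DMSO baseline.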

Assay [17] addresses Nuclear receptor subfamily 4 group A member 2 (Homo sapiens) (UniProt P43354). Description: ATG_NURR1_TRANS: Attagene TRANS-FACTORIAL HepG2 Assay for human Nuclear Receptor Related Protein 1 (NURR1) (AID 2282985). As to conditions: HepG2 Attagene TRANS reporter, mRNA readout. Put shortly: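 Measures transcriptional activation by an exogenous NR-Gal4 chimera in transfected HepG2 liver cells. After 24 h, reporter RNA is reverse-transcribed, amplified and resolved by capillary electrophoresis; DMSO defines baseline.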

The nature of assay [18]: ATG_GAL4_TRANS: Attagene TRANS-FACTORIAL HepG2 Assay for GAL4 (Internal Marker) (AID 2282976). Particulars: HepG2 Attagene TRANS GAL4 internal marker reporter. In a few lines:
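In transfected human HepG2 liver cells dosed 24 h, GAL4 reporter mRNA serves as a baseline marker. Detection by RT-PCR with fluorescent capillary electrophoresis, activity fitted upward relative to DMSO.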

The target of assay [19] is Oxysterols receptor LXR-alpha (Homo sapiens) (UniProt Q13133). In words: ATG_LXRa_TRANS: Attagene TRANS-FACTORIAL HepG2 Assay for human Liver X Receptor alpha (LXRa) (AID 2282980). As to conditions: HepG2 Attagene TRANS reporter, LXRa transactivation. Put shortly:
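Chemical-induced reporter mRNA measured by RT-PCR with fluorescent labelling and capillary electrophoresis after 24 h dosing of transiently transfected HepG2 cells expressing exogenous NR-Gal4 chimeras; increases scored against DMSO baseline.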

Inconclusive results are not listed. Active and inactive are the calls of the source. Rule for the calls, unless noted: active = hit-call score of the fitted dose curve at least 0.9, where 1 is the maximum; inconclusive = response in the unintended direction; inactive = score below 0.9.

Chain of Steroid hormone receptor ERR1 (Homo sapiens) (P11474 whole entry, looked up, the tested form may be a part): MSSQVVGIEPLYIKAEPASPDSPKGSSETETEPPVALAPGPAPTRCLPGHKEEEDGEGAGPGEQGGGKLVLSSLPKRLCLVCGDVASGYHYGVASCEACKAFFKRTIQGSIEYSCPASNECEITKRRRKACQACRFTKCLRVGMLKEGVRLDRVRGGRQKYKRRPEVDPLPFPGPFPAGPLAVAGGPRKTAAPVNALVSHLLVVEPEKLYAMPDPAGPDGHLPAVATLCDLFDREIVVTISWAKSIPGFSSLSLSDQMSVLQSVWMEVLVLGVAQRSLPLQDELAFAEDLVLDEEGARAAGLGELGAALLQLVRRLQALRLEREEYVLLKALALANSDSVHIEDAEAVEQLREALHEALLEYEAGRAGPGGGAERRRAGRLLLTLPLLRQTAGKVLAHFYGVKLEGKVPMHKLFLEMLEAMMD
Chain of Transcriptional activator Myb (Homo sapiens) (P10242 whole entry, looked up): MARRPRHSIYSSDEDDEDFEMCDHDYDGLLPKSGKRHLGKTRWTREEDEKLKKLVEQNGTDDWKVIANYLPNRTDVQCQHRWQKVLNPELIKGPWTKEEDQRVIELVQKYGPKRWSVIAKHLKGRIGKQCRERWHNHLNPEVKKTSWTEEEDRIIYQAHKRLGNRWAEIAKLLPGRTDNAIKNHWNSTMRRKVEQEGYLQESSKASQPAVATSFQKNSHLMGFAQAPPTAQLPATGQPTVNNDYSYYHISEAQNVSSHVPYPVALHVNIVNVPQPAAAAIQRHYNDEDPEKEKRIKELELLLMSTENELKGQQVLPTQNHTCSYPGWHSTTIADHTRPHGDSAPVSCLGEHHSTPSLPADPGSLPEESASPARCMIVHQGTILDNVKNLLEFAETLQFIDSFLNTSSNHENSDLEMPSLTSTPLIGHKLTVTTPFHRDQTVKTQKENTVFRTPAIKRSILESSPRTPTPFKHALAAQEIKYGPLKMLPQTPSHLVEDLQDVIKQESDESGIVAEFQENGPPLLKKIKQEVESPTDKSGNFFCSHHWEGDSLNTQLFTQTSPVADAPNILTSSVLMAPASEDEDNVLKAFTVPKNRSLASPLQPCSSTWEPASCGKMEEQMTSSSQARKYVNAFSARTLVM
Chain of X-box-binding protein 1 (Homo sapiens) (P17861 whole entry, looked up): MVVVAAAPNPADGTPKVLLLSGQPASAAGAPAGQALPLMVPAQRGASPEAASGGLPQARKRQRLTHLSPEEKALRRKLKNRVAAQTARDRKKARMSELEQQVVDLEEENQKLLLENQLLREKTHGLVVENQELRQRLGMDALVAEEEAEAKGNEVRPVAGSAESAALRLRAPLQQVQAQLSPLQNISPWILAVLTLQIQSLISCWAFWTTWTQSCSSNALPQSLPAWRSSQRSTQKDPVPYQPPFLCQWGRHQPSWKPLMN
Chain of Hepatocyte nuclear factor 4-alpha (Homo sapiens) (P41235 whole entry, looked up): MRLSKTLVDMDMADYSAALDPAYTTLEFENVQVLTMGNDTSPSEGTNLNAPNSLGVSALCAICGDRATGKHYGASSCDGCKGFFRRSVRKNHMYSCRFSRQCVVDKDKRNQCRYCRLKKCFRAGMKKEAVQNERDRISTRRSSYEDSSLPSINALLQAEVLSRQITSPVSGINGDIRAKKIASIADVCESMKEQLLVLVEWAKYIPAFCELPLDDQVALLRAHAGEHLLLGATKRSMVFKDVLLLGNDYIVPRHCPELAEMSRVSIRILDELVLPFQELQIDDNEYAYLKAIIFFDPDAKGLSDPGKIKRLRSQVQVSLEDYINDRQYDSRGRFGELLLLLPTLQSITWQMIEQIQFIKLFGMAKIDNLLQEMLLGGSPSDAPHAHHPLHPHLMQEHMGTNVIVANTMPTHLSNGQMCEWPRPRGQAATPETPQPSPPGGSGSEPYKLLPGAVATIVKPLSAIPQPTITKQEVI
Chain of Nuclear receptor subfamily 4 group A member 2 (Homo sapiens) (P43354 whole entry, looked up, the tested form may be a part): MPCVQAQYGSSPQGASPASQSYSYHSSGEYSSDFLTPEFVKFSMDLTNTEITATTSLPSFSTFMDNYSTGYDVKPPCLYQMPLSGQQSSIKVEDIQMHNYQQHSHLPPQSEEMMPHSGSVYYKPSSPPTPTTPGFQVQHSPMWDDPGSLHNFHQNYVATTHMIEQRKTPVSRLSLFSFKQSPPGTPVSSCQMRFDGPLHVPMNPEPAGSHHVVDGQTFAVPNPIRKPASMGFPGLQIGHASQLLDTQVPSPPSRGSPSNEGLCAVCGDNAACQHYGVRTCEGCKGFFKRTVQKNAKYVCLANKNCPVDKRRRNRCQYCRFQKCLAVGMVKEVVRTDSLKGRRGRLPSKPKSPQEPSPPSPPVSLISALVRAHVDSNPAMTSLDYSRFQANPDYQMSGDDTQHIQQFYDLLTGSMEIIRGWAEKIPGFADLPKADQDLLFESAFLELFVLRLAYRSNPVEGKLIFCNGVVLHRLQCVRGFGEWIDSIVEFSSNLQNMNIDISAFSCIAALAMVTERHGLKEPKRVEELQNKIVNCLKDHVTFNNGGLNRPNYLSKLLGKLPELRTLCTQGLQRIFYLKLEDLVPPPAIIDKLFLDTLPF
Chain of Oxysterols receptor LXR-beta (Homo sapiens) (P55055 whole entry, looked up, the tested form may be a part): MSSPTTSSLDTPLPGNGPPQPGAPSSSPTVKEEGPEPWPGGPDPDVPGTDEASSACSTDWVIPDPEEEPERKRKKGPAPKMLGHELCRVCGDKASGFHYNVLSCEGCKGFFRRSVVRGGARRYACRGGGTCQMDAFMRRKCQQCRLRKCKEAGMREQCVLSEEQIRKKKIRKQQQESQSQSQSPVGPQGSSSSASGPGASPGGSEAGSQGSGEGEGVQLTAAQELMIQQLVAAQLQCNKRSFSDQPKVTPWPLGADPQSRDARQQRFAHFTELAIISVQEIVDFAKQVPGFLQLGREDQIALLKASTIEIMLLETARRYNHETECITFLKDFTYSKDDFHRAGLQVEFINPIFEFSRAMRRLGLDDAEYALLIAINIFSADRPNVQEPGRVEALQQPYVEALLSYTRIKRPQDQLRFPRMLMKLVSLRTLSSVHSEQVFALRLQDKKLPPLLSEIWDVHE
Chain of Glucocorticoid receptor (Homo sapiens) (P04150 whole entry, looked up, the tested form may be a part): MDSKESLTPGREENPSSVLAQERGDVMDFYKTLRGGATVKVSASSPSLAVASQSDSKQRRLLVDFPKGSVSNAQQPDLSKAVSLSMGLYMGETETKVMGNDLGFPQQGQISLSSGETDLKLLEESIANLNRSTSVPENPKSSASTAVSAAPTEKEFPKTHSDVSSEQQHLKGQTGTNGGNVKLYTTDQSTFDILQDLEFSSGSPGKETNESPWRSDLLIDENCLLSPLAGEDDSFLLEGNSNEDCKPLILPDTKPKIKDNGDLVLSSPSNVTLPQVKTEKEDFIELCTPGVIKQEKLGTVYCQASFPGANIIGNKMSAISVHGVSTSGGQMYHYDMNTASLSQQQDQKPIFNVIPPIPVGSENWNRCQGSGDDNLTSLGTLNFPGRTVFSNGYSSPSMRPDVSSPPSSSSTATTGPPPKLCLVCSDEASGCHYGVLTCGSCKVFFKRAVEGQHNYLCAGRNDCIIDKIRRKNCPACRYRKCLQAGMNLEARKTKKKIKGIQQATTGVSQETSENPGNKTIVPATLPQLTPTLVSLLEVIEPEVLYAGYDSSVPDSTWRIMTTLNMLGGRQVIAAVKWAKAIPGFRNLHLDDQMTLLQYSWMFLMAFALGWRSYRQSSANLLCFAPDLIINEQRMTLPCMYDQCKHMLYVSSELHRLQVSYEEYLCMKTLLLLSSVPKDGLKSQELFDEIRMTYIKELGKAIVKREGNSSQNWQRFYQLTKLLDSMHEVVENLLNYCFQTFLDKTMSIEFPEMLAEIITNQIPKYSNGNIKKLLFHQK
Chain of Bile acid receptor (Homo sapiens) (Q96RI1 whole entry, looked up, the tested form may be a part): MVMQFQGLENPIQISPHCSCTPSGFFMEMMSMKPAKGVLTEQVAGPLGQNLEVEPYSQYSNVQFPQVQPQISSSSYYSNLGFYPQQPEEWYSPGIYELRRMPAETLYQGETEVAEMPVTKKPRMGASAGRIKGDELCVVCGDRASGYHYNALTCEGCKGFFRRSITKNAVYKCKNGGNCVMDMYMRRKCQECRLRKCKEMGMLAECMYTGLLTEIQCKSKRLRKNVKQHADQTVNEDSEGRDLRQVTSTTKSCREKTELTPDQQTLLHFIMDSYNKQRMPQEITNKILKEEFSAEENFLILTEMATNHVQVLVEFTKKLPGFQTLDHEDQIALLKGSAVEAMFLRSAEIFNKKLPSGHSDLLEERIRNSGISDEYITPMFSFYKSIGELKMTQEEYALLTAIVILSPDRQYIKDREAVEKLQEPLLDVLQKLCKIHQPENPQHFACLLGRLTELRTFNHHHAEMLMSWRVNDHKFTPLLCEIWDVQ

For the compound `C#CC(C)(O)CC(C)C` (stereo not drawn), the call in [1], in [2], in assay [3], in assay [4], in [5] and in [6] was inactive. Besides, the result in [7], in assay [8], in assay [9], in assay [10], in [11] and in [12] was inactive.
`C=Cc1ccncc1`: the call in assay [1], in assay [2], in assay [4], in assay [5], in [7] and in assay [13] was inactive. Besides, the result in assay [14], in [15], in assay [8] and in assay [16] was inactive. Moreover, the AC50 in assay [3] is 20.2 µM (active); in assay [6] it was 26.1 µM (active); in assay [9], 84.1 µM (active); in assay [17], 100 µM (active); in [11], 30.8 µM (active); in assay [12] it was 37.5 µM (active).
Consider `C=C(C)CNCC`, for which the outcome in assay [1], in [2], in [3], in assay [4], in [5] and in assay [6] was inactive. Besides, the outcome in assay [18], in [14], in assay [9], in assay [16], in assay [10] and in assay [17] was inactive. Also, the compound was called inactive in assay [11] and in [12].
With `CCOc1ccc(N=Nc2ccc(C=Cc3ccc(N=Nc4ccc(OCC)cc4)cc3S(=O)(=O)O)c(S(=O)(=O)O)c2)cc1`, the result in [1], in assay [2], in [3], in [4], in assay [6] and in assay [7] was inactive. The result in assay [19], in assay [9], in assay [16], in assay [10] and in assay [12] was inactive.
